# Reference: PubChem BioAssay AID485349 (National Center for Advancing Translational Sciences (NCATS), 2010)
# Hit rate of the full screen: of about 320,000 compounds, about 620 (0.19%) were called active. The sample holds actives, similar compounds and a random draw of the others, so the mix is not that of the screen. Values without a mark were called inactive. Calls follow the shape of the dose curve; as a rule, active = well fitted activation curve with a large enough effect; inconclusive = small, poorly fitted or top-dose-only effect; inactive = no such curve, though single readings can be large or run the other way. Non-standard residues stand in square brackets, D forms with d. Residues, ends and D or L forms follow the SMILES beside them. ξ: configuration not given here. ξV = CC(C)C(N)C(=O)O
# Experiment: qHTS Assay for Identifying a Potential Treatment of Ataxia-Telangiectasia; also: nearly all actives have a fitted effect of over 45% in size; as to activation: % of control where 0% means no effect
# Settings: F2112 A-T fibroblasts, KAP-1 phosphorylation AlphaLISA, neocarzinostatin DNA damage 30 min before lysis; series mostly up to 57.5 µM; activation: at the top concentration
# Procedure, shortened: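 hTERT-immortalized A-T patient fibroblasts (F2112), 500 cells/well in OPTI-MEM, 1% FBS, got compounds for 60 min, then NCS for 30 min at 37C. Lysates were then assayed for phospho-KAP-1 by AlphaLISA (anti-pKAP1 donor, anti-KAP1 acceptor beads), 6 hr at 25C.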
# Potency is read from the fitted curve at half-maximal effect.
Structure (SMILES),activation,Potency
CN(C(=O)COC(=O)c1cc(=O)[nH]c2ccccc12)C1CCCCC1,-2.3%,–
C=CC(COCc1ccccc1)N(CC(=O)OC)S(=O)(=O)c1cc(Br)ccc1OC (stereo unspecified),-2.37%,–
Cc1cc(NS(=O)(=O)c2ccc(NC(=O)C(C)Oc3cccc(C)c3C)cc2)nc(C)n1 (stereo unspecified),1.45%,–
CC(CCN1CCN=C1N(C)C)c1ccccc1 (stereo unspecified),3.24%,–
COc1ccc(C2=NN(C(C)=O)C(c3ccccc3)C2)cc1 (stereo unspecified),1.93%,–
CC[C@]12c3[nH]c4cc(CCC(=O)N(C)C)ccc4c3CCN1C(=O)[C@@H](CC(=O)NCc1ccco1)C[C@@H]2C(=O)N1CCN(C(=O)c2ccco2)CC1,3.31%,–
COc1ccc(C(F)(F)F)cc1N/C=C\c1nnnn1-c1ccc(C)cc1,7.4%,–
O=C1c2ccccc2[C@@H]2C[C@@H](O)[C@H](Nc3ccccc3Cl)CCN12,6.12%,–
COc1ccc2[nH]c3c(c2c1)CCN1C(=O)C(CC(=O)NCCCN(C)C)C[C@H](C(=O)N2CCOCC2)[C@@]31CCC1CCCC1 (stereo partly specified),-3.33%,–
CN(CC(=O)Nc1ccc(F)c(F)c1F)C(=O)C1CC(=O)N(C2CCCC2)C1 (stereo unspecified),-2.38%,–
O=C(CSc1ccc([N+](=O)[O-])cn1)Nc1ccc(N2CCOCC2)c(Cl)c1,0.708%,–
C=C(C)Cn1c(C)cc(C)c(S(=O)(=O)c2ccccc2C)c1=O,6.82%,–
CCC(=O)Nc1ccc(-c2ccc(N3CCCCC3)nn2)cc1,1.96%,–
O=C(CN1C(=O)CC(c2ccccc2)=Nc2ccccc21)NC1CCCCC1,-3.66%,–
CC[C@]12c3[nH]c4cc(CCC(=O)N(C)C)ccc4c3CCN1C(=O)[C@@H](CC(=O)NCCCN(C)C)C[C@@H]2C(=O)N1CCN(C(=O)c2ccco2)CC1,7.32%,–
CN(Cc1nc(-c2cnccn2)no1)Cc1n[nH]c2c1CCCCC2,–,31.6 µM (active)
OCCC1CN(Cc2cccn2-c2nccs2)CCN1CCc1ccccc1 (stereo unspecified),-1.87%,–
Cc1cc(C)c2nc(N(CCN(C)C)C(=O)/C=C/c3cccs3)sc2c1,0.0598%,–
O=C(COc1ccccc1Cl)N1N=C(c2cccs2)CC1c1ccco1 (stereo unspecified),10.1%,–
CC(=O)Oc1ccc(C(C)=O)c2c1OCCO2,1.49%,–
ONC(=Nc1ccc(Cl)cc1)c1ccccc1Cl,6.68%,–
O=C(O)c1ccc2c3c(cccc13)C(=O)N(OS(=O)(=O)c1ccccc1)C2=O,-0.483%,–
CCn1ccnc1CN(C)Cc1nc(-c2ccc3c(c2)OCO3)no1,-0.159%,–
C/C=C\C=C\C(=O)N1CC2(CC(c3cccc(NC(=O)/C(C)=C\C)c3)=NO2)C[C@H]1C(N)=O (stereo partly specified),–,25.1 µM (active)

Structure (SMILES),activation,Potency
c1ccc2c(CCN3CCNC[C@H]3Cc3cccc4ccccc34)cccc2c1,-2.42%,–
CC[C@]1(C(=O)OC)[C@H]2C(=O)N(Cc3ccccc3)C(=O)[C@H]2[C@H]2CN=C(SCc3ccccc3)N21,5.41%,–
CC[C@@H]1Cc2cc(O)ccc2C2=C1c1ccc(O)cc1C[C@H]2CC,14.8%,–
C[C@H](NS(=O)(=O)c1ccc(Cl)cc1)C(=O)OCC(=O)N1CCOCC1,11.7%,–
CC1(C)Cc2cccc(OCC(=O)N3CCN(c4ccc([N+](=O)[O-])cc4)CC3)c2O1,-15%,–
COc1ccccc1N1N=C(c2cccs2)CC1c1ccccc1 (stereo unspecified),–,15.8 µM (active)
CC(C)n1cnc2c(Nc3cccc(Cl)c3)nc(N(CCO)CCCO)nc21,–,31.6 µM (active)
Fc1ccc(N2N=C(c3cccs3)CC2c2ccco2)c(F)c1 (stereo unspecified),–,28.2 µM (active)
COc1ccc(C2CC(c3cccs3)=NN2C(=O)CCC(=O)O)cc1OC (stereo unspecified),-10%,–
COc1ccc(C)c(Cn2c(-c3nonc3N)nc3ccccc32)c1,3.48%,–
CCOc1ccc(C(C)NC(=O)CN2C(=O)NC3(CCCCC3)C2=O)cc1OCC (stereo unspecified),9.29%,–
CCOC(=O)CCCNC(=O)COC(=O)/C=C/c1ccc2c(c1)OCO2,2.79%,–
NNC(=O)c1oc2nc(-c3ccccc3)cc(-c3ccco3)c2c1N,-6.9%,–
CN(Cc1ccccc1)C(=O)COC(=O)/C=C/c1ccc2c(c1)OCO2,15.3%,–
O=C(c1ccccc1Cl)N(Cc1ccccc1F)N1C(=O)CCCC1=O,-2.36%,–
COc1ccc2c(c1)c(=O)c(C(=O)c1ccc(Cl)cc1)cn2CC(=O)Nc1ccc(F)cc1,16.2%,–
N#CC(Cc1cc2ccccc2n1S(=O)(=O)c1ccccc1)OCc1ccccc1 (stereo unspecified),13.4%,–
COC(=O)[C@@H]1C[C@@]2(O)[C@H](O)[C@H](O)[C@H](O)C[C@H]2N1Cc1ccc(C(C)(C)C)cc1,12.9%,–
Cc1csc(SCC(=O)N(c2ccccc2)C(C)C)n1,12.3%,–
Cc1ccc(S(=O)(=O)N(C)C)cc1NC(=O)C(C)OC(=O)c1ccc2ccccc2n1 (stereo unspecified),6.37%,–
Cc1ccccc1C1CC(c2cccs2)=NN1S(C)(=O)=O (stereo unspecified),2.2%,–
CC[C@]12c3[nH]c4cc(CCC(=O)N(C)C)ccc4c3CCN1C(=O)[C@@H](CC(=O)NCC13CC4CC(CC(C4)C1)C3)C[C@@H]2C(=O)N1CCN(C(=O)C2CC2)CC1,16.8%,–
CCCCNC(=O)C(C)N(CCN(C)C)C(=O)CCCN1C(=O)NC(c2ccc(Cl)cc2)C(C(=O)OCc2ccccc2)=C1C (stereo unspecified),8.76%,–
C#CCOCCOCCOCCNc1nc(N2CCN(C(=O)[C@H](CCC(=O)O)n3cc(C(N)CO)nn3)CC2)nc(N2CCN(C(=O)[C@H](CCCCN)n3cc(C(N)CC(C)C)nn3)CC2)n1 (stereo partly specified),–,31.6 µM (active)

Structure (SMILES),activation,Potency
O=C(Nc1cccc2c1N(C(=O)c1ccco1)CCC2)c1ccco1,–,35.5 µM (active)
COc1ccc(C2CC(c3cccs3)=NN2c2nc(C)c(C(C)=O)s2)cc1OC (stereo unspecified),25%,–
CC[C@]12c3[nH]c4ccc(OC)cc4c3CCN1C(=O)C(CC(=O)NCc1ccco1)C[C@@H]2C(=O)N1CCN(C(=O)C2CC2)CC1 (stereo partly specified),4.23%,–
COc1ccc(NC(=O)CN2CCN(S(=O)(=O)c3ccc(F)cc3)CC2)cc1Cl,0.37%,–
COC(=O)c1cc2occc2n1Cc1nc(-c2ccccc2C)oc1C,-6.52%,–
COCc1cc(C)nc2sc3c(=O)n(-c4cccc5ccccc45)nnc3c12,-0.284%,–
CC(C)C[C@H](CO)Nc1nc(N(C)c2cccc(Cl)c2)c2ncn(C(C)C)c2n1,40.9%,–
CCCNC(=O)CCn1nc(-c2ccccc2)c2ccccc2c1=O,-26.7%,–
CNC(=S)NNC(=O)c1cccn(Cc2ccccc2)c1=O,1.34%,–
CCOC(=O)N1CCC(Nc2c(NCCCN3CCN(c4ccc(OC)cc4)CC3)c(=O)c2=O)CC1,–,11.2 µM (active)
COC(=O)[C@@]1(C)[C@H]2C(=O)N(Cc3ccccc3)C(=O)[C@H]2[C@H]2CN=C(SCC3CC3)N21,12.9%,–
CCCNC(=O)N1CCN(C(=O)NCCC)CC1,-6.58%,–
COc1ccc(C(CC(=O)c2ccccc2)S(=O)(=O)c2ccccc2)cc1 (stereo unspecified),-6.21%,–
Cc1nn(C)cc1N1C(=O)c2cccc3c(N)ccc(c23)C1=O,26%,–
CN(Cc1cc2cc(F)ccc2[nH]1)Cc1nc(-c2cnccn2)no1,1.4%,–
CC(C)(C)c1cc2cccnc2n1Cc1cccc(F)c1,–,28.2 µM (active)
COc1cc(/C=C/C(=O)OCC(=O)c2ccccc2)cc(OC)c1OC,1.85%,–
O=C(NCCc1csc(-c2ccccc2)n1)c1ccccc1F,–,22.4 µM (active)
CNC(=S)NNC(=O)c1oc2nc(-c3ccccc3)cc(-c3ccco3)c2c1N,–,39.8 µM (active)
C=C(C)C(=O)O[C@H]1C/C(C)=C\C(=O)/C=C(\C)[C@H](O)[C@@H]2OC(=O)C(=C)[C@@H]21,–,39.8 µM (active)
CCCN(CC(=O)NC(=O)NC1CCCCC1)CC(=O)Nc1cc(Cl)ccc1Cl,-4.08%,–
Cc1ccc(OCc2nnc(SC3CCc4ccccc4C3=O)n2C)cc1 (stereo unspecified),11.7%,–
COc1ccc2sc(-c3ccc(N(C)C)cc3)c(C#CCO)c2c1,–,31.6 µM (active)
CCOC(=O)c1c(CNCc2ccccc2F)c2sc(C)cc2n1C,6.44%,–

Structure (SMILES),activation,Potency
OCCCNc1nccc(-c2cc(Nc3cccc(Cl)c3)ncn2)n1,16.1%,–
Cc1cccc2c1-c1sc(C(=O)NCCCN3CCc4ccccc4C3)cc1CO2,-1.52%,–
Cc1ccc(C(=O)N/C(=C/c2cccs2)C(=O)N2CCCCC2)cc1,0.215%,–
CC(C)N(C(=O)[C@H]1C[C@H](CC(=O)NC(C)(C)C)C(=O)N2CCc3c([nH]c4ccc(Cl)cc34)[C@]12C)C(C)C,-0.0292%,–
COc1ccc(C2CC(c3cccs3)=NN2C(=O)CSc2nncs2)cc1OC (stereo unspecified),-1.85%,–
COc1cccc(C2CC(c3cccs3)=NN2C(=O)CSC2=NCCS2)c1OC (stereo unspecified),2.45%,–
CCCCNC(=O)OC(C)CNC(=O)OC (stereo unspecified),0.846%,–
COc1ccc(C2=NN(c3ccccc3)C(c3cccs3)C2)cc1 (stereo unspecified),30.4%,–
COc1ccc(N2CCC(CNC(=S)Nc3c(C)cccc3C)C2)cc1 (stereo unspecified),–,17.8 µM (active)
CC(Sc1ncnc2c1cnn2-c1ccccc1)C(=O)Nc1ccc(N2CCOCC2)cc1 (stereo unspecified),18.6%,–
C=CCNC(=O)C12CC3CC(C1)CC(C(=O)NCC=C)(C3)C2,-0.102%,–
O=C(NC1CC1)c1ccc(-c2ccccc2)cc1,1.37%,–
O=C1[C@@H](c2ccccc2)[C@@H](c2ccccc2)N1c1cccnc1,10.1%,–
COc1ccc(-c2sc3ccc(OC)cc3c2C#Cc2ccccn2)cc1,33.9%,–
CC(=O)NC(C(=O)NCC(N)=O)C(C)C (stereo unspecified) (Ac-[ξV]-Gly-NH2),3.33%,–
CC[C@]12c3[nH]c4ccc(Cl)cc4c3CCN1C(=O)[C@@H](CC(=O)NCCCOC)C[C@@H]2C(=O)N1CCN(C(=O)c2ccco2)CC1,-37.5%,–
CCOC(=O)c1c(C)[nH]c(C)c1S(=O)(=O)NCCCc1ccco1,0.382%,–
COc1ccc2sc(-c3ccc(N(C)C)cc3)c(-c3ccc4cc[nH]c4c3)c2c1,19.1%,–
CC1(C)CCSC(/C=C/c2ccccc2)=N1,24.1%,–
CC(Sc1nn(-c2ccc(Cl)cc2)c(=S)s1)C(=O)NCC1CCCO1 (stereo unspecified),1.57%,–
O=C1OCCN1C(=O)[C@H]1[C@H](c2ccc(F)cc2)C(c2ccccc2)=NN1c1ccc(Br)cc1,11.3%,–
CCCCNC(=O)CCn1nc(-c2ccc(Cl)cc2)ccc1=O,7.06%,–
CCN(CC)C(=O)CSc1ncnc2c1cnn2-c1ccccc1,-3.41%,–
CC[C@]1(C(=O)OC)[C@H]2C(=O)N(C)C(=O)[C@H]2[C@H]2CN(C)C(=NCc3ccccc3)N21,10.8%,–
